Measured values reported in PubChem BioAssay (EPA / NIEHS).
The source made the active and inactive calls. The calls were made as follows: active = hit-call score of the fitted dose curve at least 0.9, where 1 is the maximum; inactive = score below 0.9.

Columns and labels:
Details in all cases: mRNA level, 48 h; actives raise or lower the signal
[1] = read-out: Tumor necrosis factor receptor superfamily member 6 (Homo sapiens) (UniProt P25445); test: LTEA_HepaRG_FAS: Life Technologies and Expression Analysis (LTEA) Assay for Fas cell surface death receptor (FAS) using HepaRG (AID 2283447)
In short: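 FAS transcript level was measured by TaqMan qRT-PCR against three housekeeping genes after 48 h chemical exposure. Cells were HepaRG, 0.5% DMSO vehicle, with a top concentration of 100 uM and half-log dilutions over eight points, in duplicate.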

[2] = read-out: Fatty acid synthase (Homo sapiens) (UniProt P49327); test: LTEA_HepaRG_FASN: Life Technologies and Expression Analysis (LTEA) Assay for Fatty Acid Synthase (FASN) using HepaRG (AID 2283448);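 as to AC50: differentiated human HepaRG liver cells in serum-free induction medium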
In short: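 Transcript-level assay: HepaRG liver cells are treated for 48 h across an eight-point range topping at 100 uM, and FASN mRNA, normalized to three housekeeping genes, is compared with DMSO controls in both directions.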

[3] = read-out: Cyclin D2 (CCND2), CCND2 (gene 894); test: LTEA_HepaRG_CCND2: Life Technologies and Expression Analysis (LTEA) Assay for Cyclin D2 (CCND2) using HepaRG (AID 2283449)
In short: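 Read-out is CCND2 mRNA level measured by qRT-PCR in human HepaRG liver cells and normalised to three housekeeping genes. Chemicals were applied for 48 h at up to 100 uM, with gain or loss fitted relative to 0.5% DMSO.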

[4] = read-out: Cyclin Dependent Kinase Inhibitor 1A (CDKN1A), CDKN1A (gene 1026); test: LTEA_HepaRG_CDKN1A: Life Technologies and Expression Analysis (LTEA) Assay for Cyclin Dependent Kinase Inhibitor 1A (CDKN1A) using HepaRG (AID 2283450)
In short: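 Read-out is CDKN1A mRNA by TaqMan qRT-PCR, normalized to three housekeeping genes and fitted in both directions against the DMSO baseline. Human HepaRG cells were treated 48 h with test chemicals up to 100 uM in half-log steps, 0.5% DMSO.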

[5] = read-out: catalase (CAT), CAT (gene 847); test: LTEA_HepaRG_CAT: Life Technologies and Expression Analysis (LTEA) Assay for catalase (CAT) using HepaRG (AID 2283452)
In short: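 Expression of CAT was quantified by TaqMan qRT-PCR with ACTB/GAPDH/POLR2A normalization after 48 h chemical exposure of HepaRG. Eight-point half-log series, top 100 uM, in 0.5% DMSO; gain or loss fitted against vehicle.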

[6] = read-out: Cytochrome P450 (CYP1A1), CYP1A1 (gene 1543); test: LTEA_HepaRG_CYP1A1: Life Technologies and Expression Analysis (LTEA) Assay for Cytochrome P450 (CYP1A1) using HepaRG (AID 2283454)
In short: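 HepaRG, 48 h post-plating switched to serum-free induction medium; 8-pt conc-response (top 100 uM, half-log, 0.5% DMSO), duplicates, 48 h. Lysis in RLT, TaqMan qRT-PCR for CYP1A1; gain or loss vs DMSO.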

[7] = read-out: CFLAR gene, CFLAR (gene 8837); test: LTEA_HepaRG_CFLAR: Life Technologies and Expression Analysis (LTEA) Assay for CFLAR gene using HepaRG (AID 2283455)
In short: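 HepaRG, 48 h exposure, 8-pt conc-response (100 uM top, half-log), 0.5% DMSO vehicle, duplicates. CFLAR expression by qRT-PCR; ACTB/GAPDH/POLR2A normalization; gain or loss fit vs DMSO baseline.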

[8] = read-out: Forkhead box O1 (FOXO1), FOXO1 (gene 2308); test: LTEA_HepaRG_FOXO1: Life Technologies and Expression Analysis (LTEA) Assay for Forkhead box O1 (FOXO1) using HepaRG (AID 2283456)
In short: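 Readout is FOXO1 transcript level by multiplexed qRT-PCR against three housekeeping genes, curve-fitted in both directions relative to 0.5% DMSO vehicle. Human HepaRG cultures received chemicals for 48 h, up to 100 uM in half-log steps.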

[9] = read-out: growth arrest and DNA damage 45 (GADD45A), GADD45A (gene 1647); test: LTEA_HepaRG_GADD45A: Life Technologies and Expression Analysis (LTEA) Assay for growth arrest and DNA damage 45 (GADD45A) using HepaRG (AID 2283458)
In short: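 Human HepaRG liver cells are treated in duplicate for 48 h with chemicals in 0.5% DMSO, highest concentration 100 uM. Expression is read by qRT-PCR and analyzed in both directions against vehicle.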

[10] = read-out: Forkhead box O3 (FOXO3), FOXO3 (gene 2309); test: LTEA_HepaRG_FOXO3: Life Technologies and Expression Analysis (LTEA) Assay for Forkhead box O3 (FOXO3) using HepaRG (AID 2283459)
In short: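 HepaRG, 48 h post-dose; 8 conc., half-log from 100 uM, 0.5% DMSO, duplicates; serum-free induction medium. Readout: FOXO3 mRNA, TaqMan qRT-PCR, housekeeping-normalized. Bidirectional curve fit vs DMSO baseline.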

[11] = read-out: ABC Transporter (ABCB1), ABCB1 (gene 5243); test: LTEA_HepaRG_ABCB1: Life Technologies and Expression Analysis (LTEA) Assay for ABC Transporter (ABCB1) using HepaRG (AID 2283460)
In short: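 Expression of ABCB1 was quantified by qRT-PCR against three housekeeping genes after human HepaRG cultures received test chemicals for 48 hours. Concentrations spanned eight half-log steps topping at 100 uM in 0.5% DMSO; gain or loss of signal was fitted relative to vehicle.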

[12] = read-out: growth arrest and DNA damage 45 (GADD45B), GADD45B (gene 4616); test: LTEA_HepaRG_GADD45B: Life Technologies and Expression Analysis (LTEA) Assay for growth arrest and DNA damage 45 (GADD45B) using HepaRG (AID 2283461)
In short: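 HepaRG, ~100,000 cells/well, 48 h plating; serum-free induction medium; cpd 100 uM top, half-log x8, 0.5% DMSO, duplicate, 48 h; lysis in RLT, RNA isolation, qRT-PCR; norm ACTB/GAPDH/POLR2A; bidirectional fit vs DMSO.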

[13] = read-out: ABC Transporter (ABCC3), ABCC3 (gene 8714); test: LTEA_HepaRG_ABCC3: Life Technologies and Expression Analysis (LTEA) Assay for ABC Transporter (ABCC3) using HepaRG (AID 2283462)
In short: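 Human HepaRG, 48 h dosing, 8-pt half-log series from 100 uM, 0.5% DMSO vehicle, duplicates. ABCC3 mRNA by TaqMan qRT-PCR, housekeeping-normalized; bidirectional curve fit vs DMSO.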

[14] = read-out: ABC Transporter (ABCB11), ABCB11 (gene 8647); test: LTEA_HepaRG_ABCB11: Life Technologies and Expression Analysis (LTEA) Assay for ABC Transporter (ABCB11) using HepaRG (AID 2283463)
In short: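 ABCB11 transcript levels are read by Fluidigm TaqMan qRT-PCR after 48 h chemical treatment of human HepaRG cells. Concentrations span 100 uM downward in half-log steps with 0.5% DMSO; gain or loss is fitted against DMSO controls.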

[15] = read-out: ABC Transporter (ABCC2), ABCC2 (gene 1244); test: LTEA_HepaRG_ABCC2: Life Technologies and Expression Analysis (LTEA) Assay for ABC Transporter (ABCC2) using HepaRG (AID 2283464)
In short: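 HepaRG, 48 h post-plating; serum-free induction medium; cpd 8-pt, 100 uM top, half-log, 0.5% DMSO, duplicate, 48 h. Readout: ABCC2 mRNA by qRT-PCR, norm. ACTB/GAPDH/POLR2A. Bidirectional fit vs DMSO baseline.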

[16] = read-out: Broad substrate specificity ATP-binding cassette transporter ABCG2 (Homo sapiens) (UniProt Q9UNQ0); test: LTEA_HepaRG_ABCG2: Life Technologies and Expression Analysis (LTEA) Assay for ABC Transporter (ABCG2) using HepaRG (AID 2283465)
In short: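 Read-out is ABCG2 mRNA induction or loss quantified by qRT-PCR after 48 h chemical treatment of human HepaRG cells, normalized to three housekeeping genes. Concentrations reached 100 uM top in half-log steps; fitting was bidirectional against 0.5% DMSO.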

[17] = read-out: ATP-citrate lyase (ACLY), ACLY (gene 47); test: LTEA_HepaRG_ACLY: Life Technologies and Expression Analysis (LTEA) Assay for ATP-citrate lyase (ACLY) using HepaRG (AID 2283466)
In short: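 HepaRG, 48 h exposure, 8-pt half-log dilutions (top 100 uM), 0.5% DMSO. Readout: ACLY mRNA, TaqMan qRT-PCR, housekeeping-normalized (ACTB/GAPDH/POLR2A). Bidirectional curve fit vs DMSO.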

[18] = read-out: Cyclin D1 (CCND1), CCND1 (gene 595); test: LTEA_HepaRG_CCND1: Life Technologies and Expression Analysis (LTEA) Assay for Cyclin D1 (CCND1) using HepaRG (AID 2283451)
In short: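 HepaRG plated 48 h, medium switched to serum-free induction medium, chemicals added in duplicate (top 100 uM, half-log steps, 0.5% DMSO) for 48 h, cells lysed, RNA measured by TaqMan qRT-PCR.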

[19] = read-out: flavin-containing dimethylaniline monooxygenases 3 (FMO3), FMO3 (gene 2328); test: LTEA_HepaRG_FMO3: Life Technologies and Expression Analysis (LTEA) Assay for flavin-containing dimethylaniline monooxygenases 3 (FMO3) using HepaRG (AID 2283453)
In short: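 HepaRG, 48 h exposure, 8-pt half-log series from 100 uM, 0.5% DMSO vehicle, duplicates; FMO3 transcript by Fluidigm TaqMan qRT-PCR, housekeeping-normalized; gain/loss fit vs DMSO.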

Chain of Fatty acid synthase (Homo sapiens) (P49327 whole entry, looked up): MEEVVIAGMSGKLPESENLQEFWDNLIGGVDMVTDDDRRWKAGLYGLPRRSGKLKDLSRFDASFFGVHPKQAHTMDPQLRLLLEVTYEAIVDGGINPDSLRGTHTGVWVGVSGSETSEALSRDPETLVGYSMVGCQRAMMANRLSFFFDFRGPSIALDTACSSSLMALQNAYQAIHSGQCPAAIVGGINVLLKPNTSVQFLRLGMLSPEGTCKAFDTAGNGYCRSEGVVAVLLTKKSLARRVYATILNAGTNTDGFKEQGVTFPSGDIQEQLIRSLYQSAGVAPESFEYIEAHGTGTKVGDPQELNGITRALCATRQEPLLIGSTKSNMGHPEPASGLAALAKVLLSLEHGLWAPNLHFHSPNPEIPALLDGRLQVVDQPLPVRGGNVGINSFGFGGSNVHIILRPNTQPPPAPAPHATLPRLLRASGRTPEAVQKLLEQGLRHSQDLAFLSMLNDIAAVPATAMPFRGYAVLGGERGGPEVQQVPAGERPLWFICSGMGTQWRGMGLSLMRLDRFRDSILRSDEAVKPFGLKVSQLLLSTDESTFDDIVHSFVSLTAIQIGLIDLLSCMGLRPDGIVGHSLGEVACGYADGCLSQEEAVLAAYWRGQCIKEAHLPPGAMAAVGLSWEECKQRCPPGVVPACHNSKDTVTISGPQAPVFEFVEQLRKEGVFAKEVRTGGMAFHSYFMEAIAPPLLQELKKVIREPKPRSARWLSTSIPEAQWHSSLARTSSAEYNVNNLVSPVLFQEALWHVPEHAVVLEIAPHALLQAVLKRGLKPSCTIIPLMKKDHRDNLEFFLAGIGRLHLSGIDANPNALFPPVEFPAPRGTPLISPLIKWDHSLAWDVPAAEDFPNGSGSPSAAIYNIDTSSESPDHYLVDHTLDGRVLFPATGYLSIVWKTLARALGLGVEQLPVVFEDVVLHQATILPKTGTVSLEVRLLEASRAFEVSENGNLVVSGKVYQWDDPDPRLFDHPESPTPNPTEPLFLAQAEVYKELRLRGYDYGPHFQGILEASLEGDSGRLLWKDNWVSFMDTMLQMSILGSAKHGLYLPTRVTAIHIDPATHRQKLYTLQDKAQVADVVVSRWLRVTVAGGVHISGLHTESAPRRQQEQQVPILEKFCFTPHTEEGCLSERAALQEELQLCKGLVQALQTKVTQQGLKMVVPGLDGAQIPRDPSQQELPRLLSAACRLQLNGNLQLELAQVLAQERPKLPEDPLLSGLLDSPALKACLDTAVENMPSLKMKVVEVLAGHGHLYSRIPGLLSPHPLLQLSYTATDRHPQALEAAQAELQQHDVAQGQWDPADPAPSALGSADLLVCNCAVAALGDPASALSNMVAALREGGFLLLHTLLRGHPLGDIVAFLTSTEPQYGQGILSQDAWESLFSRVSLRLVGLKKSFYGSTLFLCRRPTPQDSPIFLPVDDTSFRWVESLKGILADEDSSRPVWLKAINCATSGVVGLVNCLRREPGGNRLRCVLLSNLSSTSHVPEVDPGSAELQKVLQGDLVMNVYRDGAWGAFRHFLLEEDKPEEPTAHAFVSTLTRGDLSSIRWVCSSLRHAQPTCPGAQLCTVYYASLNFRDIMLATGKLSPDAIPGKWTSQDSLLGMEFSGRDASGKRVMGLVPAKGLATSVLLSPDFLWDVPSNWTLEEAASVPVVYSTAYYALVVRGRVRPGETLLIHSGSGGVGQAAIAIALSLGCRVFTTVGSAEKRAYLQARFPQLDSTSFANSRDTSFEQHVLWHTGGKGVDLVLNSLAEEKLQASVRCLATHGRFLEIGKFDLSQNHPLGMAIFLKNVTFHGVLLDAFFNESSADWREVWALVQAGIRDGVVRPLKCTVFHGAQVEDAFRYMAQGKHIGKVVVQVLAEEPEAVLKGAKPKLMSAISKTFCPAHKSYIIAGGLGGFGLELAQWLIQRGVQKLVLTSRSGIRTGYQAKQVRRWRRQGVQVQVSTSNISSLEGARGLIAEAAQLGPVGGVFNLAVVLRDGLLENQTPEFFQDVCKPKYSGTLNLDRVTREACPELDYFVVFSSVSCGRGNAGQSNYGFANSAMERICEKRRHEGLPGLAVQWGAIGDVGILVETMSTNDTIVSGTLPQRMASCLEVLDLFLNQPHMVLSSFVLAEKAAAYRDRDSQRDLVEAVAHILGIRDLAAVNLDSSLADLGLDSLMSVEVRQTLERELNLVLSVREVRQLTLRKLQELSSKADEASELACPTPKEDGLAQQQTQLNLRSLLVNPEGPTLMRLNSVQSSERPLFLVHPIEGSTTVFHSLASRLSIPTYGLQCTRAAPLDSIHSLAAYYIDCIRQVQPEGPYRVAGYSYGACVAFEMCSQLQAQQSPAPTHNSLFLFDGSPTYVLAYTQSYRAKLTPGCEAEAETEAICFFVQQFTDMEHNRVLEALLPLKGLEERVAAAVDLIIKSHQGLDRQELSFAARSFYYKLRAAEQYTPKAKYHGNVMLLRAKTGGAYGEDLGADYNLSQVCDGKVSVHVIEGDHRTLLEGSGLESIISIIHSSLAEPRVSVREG
Chain of Broad substrate specificity ATP-binding cassette transporter ABCG2 (Homo sapiens) (Q9UNQ0 whole entry, looked up): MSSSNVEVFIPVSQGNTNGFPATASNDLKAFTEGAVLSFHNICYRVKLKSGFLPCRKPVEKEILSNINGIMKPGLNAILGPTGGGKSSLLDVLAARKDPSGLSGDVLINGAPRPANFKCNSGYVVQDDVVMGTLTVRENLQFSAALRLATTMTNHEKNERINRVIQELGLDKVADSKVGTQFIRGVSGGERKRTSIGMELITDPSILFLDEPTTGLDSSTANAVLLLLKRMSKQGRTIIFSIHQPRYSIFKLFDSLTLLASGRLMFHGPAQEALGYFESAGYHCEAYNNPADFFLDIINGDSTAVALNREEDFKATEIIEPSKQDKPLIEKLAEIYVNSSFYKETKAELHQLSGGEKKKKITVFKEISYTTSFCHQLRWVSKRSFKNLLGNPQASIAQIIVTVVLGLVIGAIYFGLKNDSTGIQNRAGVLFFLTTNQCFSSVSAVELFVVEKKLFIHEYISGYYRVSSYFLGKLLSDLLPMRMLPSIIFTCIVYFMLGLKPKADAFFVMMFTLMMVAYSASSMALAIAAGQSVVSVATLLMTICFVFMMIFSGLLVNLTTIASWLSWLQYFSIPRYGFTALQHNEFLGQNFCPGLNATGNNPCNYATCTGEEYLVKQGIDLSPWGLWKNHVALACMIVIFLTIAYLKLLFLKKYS

`Clc1cc(Cl)c(Cl)cc1Cl` was tested, and the outcome [1] was “inactive”, the outcome [2] was “inactive” and the outcome [3] was “inactive”. The outcome [4] was “inactive”, the outcome [5] was “inactive” and the AC50 [6] was 50 µM (active). The outcome [7] was “inactive”, the outcome [8] was “inactive” and the outcome [9] was “inactive”. The outcome [10] was “inactive”, the outcome [11] was “inactive” and the outcome [12] was “inactive”. For the same molecule, the outcome [13] was “inactive”, the outcome [14] was “inactive” and the outcome [15] was “inactive”. The outcome [16] was “inactive” and the outcome [17] was “inactive”.

For `Cc1oc(-c2ccccc2)nc1CCOc1cccc2c1ccn2CCC(=O)O`, the AC50 [1] was 87.9 µM (active), the AC50 [2] was 11.9 µM (active) and the outcome [3] was “inactive”. For the same molecule, the AC50 [4] was 71.2 µM (active), the AC50 [5] was 88.3 µM (active) and the outcome [6] was “inactive”. For the same molecule, the AC50 [7] was 10.7 µM (active), the AC50 [8] was 85.6 µM (active) and the AC50 [9] was 75.2 µM (active). The outcome [10] was “inactive”, the AC50 [11] was 81.3 µM (active) and the AC50 [12] was 75.8 µM (active). The AC50 [14] was 93.7 µM (active), the outcome [15] was “inactive” and the AC50 [16] was 40.2 µM (active). For the same molecule, the AC50 [17] was 38.7 µM (active).

For `CC(=O)C(C)=CC1C(C)=CCCC1(C)C` (stereo not drawn), the outcome [1] was “inactive”, the outcome [2] was “inactive” and the outcome [4] was “inactive”. For the same molecule, the outcome [18] was “inactive”, the outcome [5] was “inactive” and the outcome [19] was “inactive”. For the same molecule, the outcome [6] was “inactive”, the outcome [7] was “inactive” and the outcome [8] was “inactive”. For the same molecule, the outcome [10] was “inactive”, the outcome [11] was “inactive” and the outcome [12] was “inactive”. For the same molecule, the outcome [14] was “inactive”, the outcome [15] was “inactive” and the outcome [17] was “inactive”.

`CCCCOC(=O)CCCCCCCCC(=O)OCCCC` was tested, and the outcome [1] was “inactive”, the outcome [2] was “inactive” and the outcome [4] was “inactive”. The outcome [18] was “inactive”, the outcome [5] was “inactive” and the outcome [19] was “inactive”. For the same molecule, the outcome [6] was “inactive”, the outcome [7] was “inactive” and the outcome [8] was “inactive”. The outcome [10] was “inactive”, the outcome [11] was “inactive” and the outcome [12] was “inactive”. For the same molecule, the outcome [14] was “inactive”, the outcome [15] was “inactive” and the outcome [17] was “inactive”.
